# In all, about 5,500 compounds went through this assay and about 2,000 (36%) were called active. Not shown: some 18% with an inconclusive outcome. Some of the results follow. Values without a mark were called inactive. No stated cut-off is given here; in the data, active means normalized growth mostly below about 0.91 (no sharp cut-off); inconclusive means no clear call, values can overlap the other calls; inactive means mostly above about 0.92.
# Test: chemical genetic growth profiling, strain panel (AID 1159580);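 further: tested at 20 µM; growth read once vehicle control cultures reached saturation at 30 °C; 1 = growth at the plate median or of vehicle wells; lower values mean less growth of the strain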
# Conditions: S. cerevisiae deletion strains, growth OD
smiles,measurement,setting,value
CC1=C(/C=C/C(C)=C/C=C/C(C)=C/C=C/C=C(C)/C=C/C=C(C)/C=C/C(=O)[C@]2(C)C[C@@H](O)CC2(C)C)C(C)(C)C[C@H](O)C1,normalized growth,"locus YAL021C, strain ccr4, active compounds read low",1.05
same,normalized growth,"locus YAL026C, strain drs2, active compounds read low",1.06
same,normalized growth,"locus YAL030W, strain snc1, active compounds read low",1.01
same,normalized growth,"locus YBL061C, strain skt5, active compounds read low",1.03
same,normalized growth,"locus YBR009C, strain hhf1, active compounds read low",0.996
same,normalized growth,"locus YBR023C, strain chs3, active compounds read low",1.03
same,normalized growth,"locus YBR171W, strain sec66, active compounds read low",1.03
same,normalized growth,"locus YBR231C, strain swc5, active compounds read low",0.995
same,normalized growth,"locus YBR279W, strain paf1, active compounds read low",1.05
same,normalized growth,"locus YCL011C, strain gbp2, active compounds read low",1.01
same,normalized growth,"locus YCL016C, strain dcc1, active compounds read low",1.02
same,normalized growth,"locus YCL069W, strain vba3, active compounds read low",1.04
same,normalized growth,"locus YCR088W, strain abp1, active compounds read low",1.02
same,normalized growth,"locus YDL005C, strain med2, active compounds read low",1.03
same,normalized growth,"locus YDL040C, strain nat1, active compounds read low",1.02
same,normalized growth,"locus YDR001C, strain nth1, active compounds read low",1.02
same,normalized growth,"locus YDR069C, strain doa4, active compounds read low",1.05
same,normalized growth,"locus YDR137W, strain rgp1, active compounds read low",1.05
same,normalized growth,"locus YDR159W, strain sac3, active compounds read low",0.98
same,normalized growth,"locus YDR195W, strain ref2",0.978
same,normalized growth,"locus YDR297W, strain sur2, active compounds read low",1.02
same,normalized growth,"locus YDR334W, strain swr1, active compounds read low",1.02
same,normalized growth,"locus YDR335W, strain msn5, active compounds read low",1.03
same,normalized growth,"locus YDR392W, strain spt3, active compounds read low",0.984
same,normalized growth,"locus YEL003W, strain gim4, active compounds read low",0.997
same,normalized growth,"locus YEL037C, strain rad23, active compounds read low",1.02
same,normalized growth,"locus YEL061C, strain CIN8 (second series), active compounds read low",1.04
same,normalized growth,"locus YER015W, strain faa2, active compounds read low",1.04
same,normalized growth,"locus YER016W, strain bim1, active compounds read low",1.03
same,normalized growth,"locus YER111C, strain swi4, active compounds read low",1.03
same,normalized growth,"locus YER155C, strain BEM2 (second series), active compounds read low",1.03
same,normalized growth,"locus YFR010W, strain ubp6, active compounds read low",1.02
same,normalized growth,"locus YGL167C, strain pmr1, active compounds read low",1.03
same,normalized growth,"locus YGL173C, strain kem1, active compounds read low",1
same,normalized growth,"locus YGL227W, strain vid30, active compounds read low",1.02
same,normalized growth,"locus YGL240W, strain doc1, active compounds read low",0.968
same,normalized growth,"locus YGL253W, strain hxk2, active compounds read low",1.03
same,normalized growth,"locus YHR013C, strain ard1, active compounds read low",1.03
same,normalized growth,"locus YHR027C, strain rpn1, active compounds read low",1
same,normalized growth,"locus YHR030C, strain SLT2, active compounds read low",0.991
same,normalized growth,"locus YHR079C, strain IRE1, active compounds read low",0.987
same,normalized growth,"locus YHR142W, strain chs7, active compounds read low",1.06
same,normalized growth,"locus YJL092W, strain hpr5, active compounds read low",1.02
same,normalized growth,"locus YJL095W, strain BCK1 (second series), active compounds read low",1.02
same,normalized growth,"locus YJL095W, strain BCK1, active compounds read low",1.01
same,normalized growth,"locus YJL115W, strain asf1, active compounds read low",1.02
same,normalized growth,"locus YJL129C, strain trk1, active compounds read low",1.05
same,normalized growth,"locus YJL154C, strain vps35, active compounds read low",1.01
same,normalized growth,"locus YJL164C, strain tpk1, active compounds read low",1.02
same,normalized growth,"locus YJL166W, strain qcr8, active compounds read low",1.04
same,normalized growth,"locus YJR066W, strain TOR1, active compounds read low",0.942
same,normalized growth,"locus YKL160W, strain elf1, active compounds read low",1.02
same,normalized growth,"locus YKR026C, strain gcn3, active compounds read low",1.04
same,normalized growth,"locus YKR091W, strain srl3, active compounds read low",1.01
same,normalized growth,"locus YLL001W, strain dnm1, active compounds read low",1
same,normalized growth,"locus YLL026W, active compounds read low",1.02
same,normalized growth,"locus YLL041C, strain sdh2, active compounds read low",1.03
same,normalized growth,"locus YLR027C, strain aat2, active compounds read low",1.02
same,normalized growth,"locus YLR113W, strain HOG1, active compounds read low",0.991
same,normalized growth,"locus YLR221C, strain rsa3, active compounds read low",1
same,normalized growth,"locus YLR258W, strain gsy2, active compounds read low",1.02
same,normalized growth,"locus YLR262C, strain YPT6 (second series), active compounds read low",1.02
same,normalized growth,"locus YLR320W, strain mms22, active compounds read low",0.981
same,normalized growth,"locus YLR342W, strain FKS1, active compounds read low",1.04
same,normalized growth,"locus YLR357W, strain rsc2, active compounds read low",1.06
same,normalized growth,"locus YLR370C, strain arc18, active compounds read low",1.02
same,normalized growth,"locus YLR384C, strain iki3, active compounds read low",1.01
same,normalized growth,"locus YML120C, strain ndi1, active compounds read low",0.986
same,normalized growth,"locus YMR058W, strain fet3, active compounds read low",1.05
same,normalized growth,"locus YMR125W, strain sto1, active compounds read low",1.02
same,normalized growth,"locus YMR129W, active compounds read low",1.02
same,normalized growth,"locus YMR205C, strain PFK2, active compounds read low",0.995
same,normalized growth,"locus YMR231W, strain pep5, active compounds read low",1.04
same,normalized growth,"locus YNL071W, strain lat1, active compounds read low",1.03
same,normalized growth,"locus YNL183C, strain NPR1, active compounds read low",0.944
same,normalized growth,"locus YNL209W, strain ssb2, active compounds read low",1.02
same,normalized growth,"locus YNL248C, strain rpa49, active compounds read low",1.12 [resistant] (active)
same,normalized growth,"locus YNL322C, strain KRE1 (second series), active compounds read low",1.03
same,normalized growth,"locus YNR049C, strain mso1, active compounds read low",1.01
same,normalized growth,"locus YOR001W, strain rrp6, active compounds read low",1.01
same,normalized growth,"locus YOR070C, strain gyp1, active compounds read low",1.02
same,normalized growth,"locus YOR080W, strain dia2, active compounds read low",1.03
same,normalized growth,"locus YOR083W, strain WHI5, active compounds read low",0.993
same,normalized growth,"locus YOR106W, strain vam3, active compounds read low",1.05
same,normalized growth,"locus YOR231W, strain MKK1, active compounds read low",1.01
same,normalized growth,"locus YOR265W, strain rbl2, active compounds read low",1.02
same,normalized growth,"locus YOR270C, strain vph1, active compounds read low",1.16
same,normalized growth,"locus YOR290C, strain snf2, active compounds read low",1.04
same,normalized growth,"locus YPL051W, strain arl3, active compounds read low",1.06
same,normalized growth,"locus YPL078C, strain atp4, active compounds read low",1.05
same,normalized growth,"locus YPL106C, strain sse1, active compounds read low",1.05
same,normalized growth,"locus YPL240C, strain hsp82, active compounds read low",1.01
same,normalized growth,"locus YPL256C, strain CLN2, active compounds read low",0.995

# Reference: PubChem BioAssay AID1159580 (chemical genetic matrix, 2015)
